Several values for one entry are separate records, joined by “and”; a condition that tells them apart may be missing. Equal entries are not always repeated. Hit rate of the full screen: of about 5,500 compounds, about 2,000 (36%) were called active. Roughly 18% stayed inconclusive and do not appear here. Cut-off read from the data, not from the text of the source: active = normalized growth mostly below about 0.91 (no sharp cut-off); inconclusive = no clear call, values can overlap the other calls; inactive = mostly above about 0.92. Some of the results follow.
Test: chemical genetic growth profiling, strain panel (AID 1159580);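 note: tested at 20 µM; growth read once vehicle control cultures reached saturation at 30 °C; 1 = growth at the plate median or of vehicle wells; lower values mean less growth of the strain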
Conditions: growth OD

Measured: normalized growth

CC(C)[N+](C)(CCOC(=O)C1c2ccccc2Oc2ccccc21)C(C)C
inactive: S. cerevisiae deletion strains, locus YJR075W, strain HOC1, hits give low values 1.02 | S. cerevisiae deletion strains, locus YKL009W, strain mrt4, hits give low values 1.02 | S. cerevisiae deletion strains, locus YKL068W, hits give low values 1.01 | S. cerevisiae deletion strains, locus YKL085W, strain MDH1 (second series), hits give low values 1.01 | S. cerevisiae deletion strains, locus YKL085W, strain MDH1, hits give low values 1.01 | S. cerevisiae deletion strains, locus YKL160W, strain elf1, hits give low values 1.04 | S. cerevisiae deletion strains, locus YKL190W, strain CNB1, hits give low values 1.02 | S. cerevisiae deletion strains, locus YKR001C, strain vps1, hits give low values 1.01 | S. cerevisiae deletion strains, locus YKR026C, strain gcn3, hits give low values 0.997 | S. cerevisiae deletion strains, locus YKR091W, strain srl3, hits give low values 0.994 | S. cerevisiae deletion strains, locus YLL001W, strain dnm1, hits give low values 1.01 | S. cerevisiae deletion strains, locus YLL026W, hits give low values 1.02 | S. cerevisiae deletion strains, locus YLL041C, strain sdh2, hits give low values 1 | S. cerevisiae deletion strains, locus YLR027C, strain aat2, hits give low values 1 | S. cerevisiae deletion strains, locus YLR039C, strain RIC1, hits give low values 1.05 | S. cerevisiae deletion strains, locus YLR058C, strain SHM2, hits give low values 1.01 | S. cerevisiae deletion strains, locus YLR102C, strain apc9, hits give low values 1 | S. cerevisiae deletion strains, locus YLR113W, strain HOG1, hits give low values 1.02 | S. cerevisiae deletion strains, locus YLR221C, strain rsa3, hits give low values 0.996 | S. cerevisiae deletion strains, locus YLR258W, strain gsy2, hits give low values 1.02 | S. cerevisiae deletion strains, locus YLR262C, strain YPT6 (second series), hits give low values 1 | S. cerevisiae deletion strains, locus YLR262C, strain YPT6, hits give low values 1.07 | S. cerevisiae deletion strains, locus YLR268W, strain sec22, hits give low values 1.02 | S. cerevisiae deletion strains, locus YLR320W, strain mms22, hits give low values 0.985 | S. cerevisiae deletion strains, locus YLR330W, strain CHS5, hits give low values 1 | S. cerevisiae deletion strains, locus YLR342W, strain FKS1 (second series), hits give low values 1.02 | S. cerevisiae deletion strains, locus YLR342W, strain FKS1, hits give low values 1.02 | S. cerevisiae deletion strains, locus YLR357W, strain rsc2, hits give low values 1.02 | S. cerevisiae deletion strains, locus YLR370C, strain arc18, hits give low values 1.01 | S. cerevisiae deletion strains, locus YLR371W, strain rom2, hits give low values 1.01 | S. cerevisiae deletion strains, locus YLR384C, strain iki3, hits give low values 1.02 | S. cerevisiae deletion strains, locus YLR418C, strain cdc73, hits give low values 1.02 | S. cerevisiae deletion strains, locus YML016C, strain PPZ1, hits give low values 1 | S. cerevisiae deletion strains, locus YML032C, strain rad52, hits give low values 1.01 | S. cerevisiae deletion strains, locus YML120C, strain ndi1, hits give low values 1.01 | S. cerevisiae deletion strains, locus YML124C, strain tub3, hits give low values 1.01 | S. cerevisiae deletion strains, locus YMR058W, strain fet3, hits give low values 1 | S. cerevisiae deletion strains, locus YMR078C, strain ctf18, hits give low values 1 | S. cerevisiae deletion strains, locus YMR125W, strain sto1, hits give low values 1 | S. cerevisiae deletion strains, locus YMR129W, hits give low values 1.01 | S. cerevisiae deletion strains, locus YMR205C, strain PFK2, hits give low values 0.998 | S. cerevisiae deletion strains, locus YMR223W, strain ubp8, hits give low values 0.994 | S. cerevisiae deletion strains, locus YMR231W, strain pep5, hits give low values 1.01 | S. cerevisiae deletion strains, locus YMR307W, strain GAS1, hits give low values 1.01 and 1.02 | S. cerevisiae deletion strains, locus YNL067W, strain RPL9B, hits give low values 1.01 | S. cerevisiae deletion strains, locus YNL071W, strain lat1, hits give low values 1.01 | S. cerevisiae deletion strains, locus YNL128W, strain TEP1, hits give low values 1.02 | S. cerevisiae deletion strains, locus YNL153C, strain GIM3, hits give low values 1.01 and 0.989 | S. cerevisiae deletion strains, locus YNL175C, strain NOP13, hits give low values 1.02 | S. cerevisiae deletion strains, locus YNL183C, strain NPR1, hits give low values 0.971 | S. cerevisiae deletion strains, locus YNL197C, strain WHI3, hits give low values 0.999 | S. cerevisiae deletion strains, locus YNL209W, strain ssb2, hits give low values 1.01 | S. cerevisiae deletion strains, locus YNL224C, strain SQS1, hits give low values 1 | S. cerevisiae deletion strains, locus YNL233W, strain BNI4, hits give low values 1.01 | S. cerevisiae deletion strains, locus YNL248C, strain rpa49, hits give low values 1.04 | S. cerevisiae deletion strains, locus YNL250W, strain rad50, hits give low values 1.02 | S. cerevisiae deletion strains, locus YNL271C, strain bni1, hits give low values 1.01 | S. cerevisiae deletion strains, locus YNL298W, strain CLA4, hits give low values 1.03 | S. cerevisiae deletion strains, locus YNL307C, strain MCK1, hits give low values 1 | S. cerevisiae deletion strains, locus YNL322C, strain KRE1 (second series), hits give low values 1.02 | S. cerevisiae deletion strains, locus YNR049C, strain mso1, hits give low values 1.01 | S. cerevisiae deletion strains, locus YNR052C, strain pop2, hits give low values 1.01 | S. cerevisiae deletion strains, locus YOL006C, strain TOP1, hits give low values 1 | S. cerevisiae deletion strains, locus YOL012C, strain htz1 0.959 | S. cerevisiae deletion strains, locus YOL147C, strain pex11, hits give low values 1.01 | S. cerevisiae deletion strains, locus YOR001W, strain rrp6, hits give low values 0.976 | S. cerevisiae deletion strains, locus YOR061W, strain CKA2, hits give low values 1.01 | S. cerevisiae deletion strains, locus YOR069W, strain VPS5, hits give low values 1 | S. cerevisiae deletion strains, locus YOR070C, strain gyp1, hits give low values 1.01 | S. cerevisiae deletion strains, locus YOR080W, strain dia2, hits give low values 1.01 | S. cerevisiae deletion strains, locus YOR083W, strain WHI5 (second series), hits give low values 1.01 | S. cerevisiae deletion strains, locus YOR083W, strain WHI5, hits give low values 0.979 | S. cerevisiae deletion strains, locus YOR106W, strain vam3, hits give low values 1.03 | S. cerevisiae deletion strains, locus YOR136W, strain idh2, hits give low values 1 | S. cerevisiae deletion strains, locus YOR144C, strain elg1, hits give low values 1 | S. cerevisiae deletion strains, locus YOR184W, strain ser1, hits give low values 1.01 | S. cerevisiae deletion strains, locus YOR231W, strain MKK1, hits give low values 0.991 | S. cerevisiae deletion strains, locus YOR265W, strain rbl2, hits give low values 1 | S. cerevisiae deletion strains, locus YOR270C, strain vph1, hits give low values 1.04 | S. cerevisiae deletion strains, locus YOR290C, strain snf2, hits give low values 1.02 | S. cerevisiae deletion strains, locus YOR316C, strain cot1, hits give low values 1.01 | S. cerevisiae deletion strains, locus YPL051W, strain arl3, hits give low values 1.02 | S. cerevisiae deletion strains, locus YPL055C, strain LGE1, hits give low values 1.01 | S. cerevisiae deletion strains, locus YPL078C, strain atp4, hits give low values 1.02 | S. cerevisiae deletion strains, locus YPL106C, strain sse1, hits give low values 1.01 | S. cerevisiae deletion strains, locus YPL240C, strain hsp82, hits give low values 1.01 | S. cerevisiae deletion strains, locus YPL241C, strain CIN2, hits give low values 1.01 | S. cerevisiae deletion strains, locus YPL256C, strain CLN2, hits give low values 1.06 | S. cerevisiae deletion strains, locus YPR119W, strain clb2, hits give low values 0.996 | S. cerevisiae deletion strains, locus YPR141C, strain kar3, hits give low values 1.01 | S. cerevisiae deletion strains, locus YPR163C, strain tif3, hits give low values 1 | S. cerevisiae deletion strains, locus YPR167C, strain met16, hits give low values 1 | S. cerevisiae deletion strains, strain wtn01, hits give low values 1.01 | S. cerevisiae strains, strain wild type, hits give low values 1
